Measurements from PubChem BioAssay AID1159580 (chemical genetic matrix, 2015).
In all, about 5,500 compounds went through this assay and about 2,000 (36%) were called active. Not shown: some 18% with an inconclusive outcome. Rule as the data show it: active = normalized growth mostly below about 0.91 (no sharp cut-off); inconclusive = no clear call, values can overlap the other calls; inactive = mostly above about 0.92. The list shows a part of the results.

Experiment: chemical genetic growth profiling, strain panel (AID 1159580);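 also: tested at 20 µM; growth read once vehicle control cultures reached saturation at 30 °C; 1 = growth at the plate median or of vehicle wells; lower values mean less growth of the strain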
Conditions: growth OD

Measured: normalized growth

COc1cc2c3cc1Oc1cc(ccc1O)OC1c4c(cc(OC)c(O)c4Oc4ccc(cc4)CC3N(C)CC2)CCN1C (stereo unspecified)
inactive: S. cerevisiae deletion strains, locus YAL013W, strain DEP1, active compounds read low 0.992 | S. cerevisiae deletion strains, locus YBR021W, strain FUR4, active compounds read low 0.971 | S. cerevisiae deletion strains, locus YBR229C, strain ROT2, active compounds read low 0.993 | S. cerevisiae deletion strains, locus YCL029C, strain bik1, active compounds read low 0.967 | S. cerevisiae deletion strains, locus YDL035C, strain GPR1, active compounds read low 0.978 | S. cerevisiae deletion strains, locus YDL074C, strain BRE1, active compounds read low 1.02 | S. cerevisiae deletion strains, locus YDL101C, strain DUN1, active compounds read low 0.993 | S. cerevisiae deletion strains, locus YDL134C, strain PPH21, active compounds read low 0.996 | S. cerevisiae deletion strains, locus YDL185W, strain tfp1, active compounds read low 0.966 | S. cerevisiae deletion strains, locus YDL192W, strain arf1, active compounds read low 0.981 | S. cerevisiae deletion strains, locus YDR101C, strain arx1, active compounds read low 0.983 | S. cerevisiae deletion strains, locus YDR150W, strain NUM1, active compounds read low 0.995 | S. cerevisiae deletion strains, locus YDR162C, strain NBP2, active compounds read low 1.01 | S. cerevisiae deletion strains, locus YDR318W, strain mcm21, active compounds read low 0.965 | S. cerevisiae deletion strains, locus YDR388W, active compounds read low 0.989 | S. cerevisiae deletion strains, locus YDR502C, strain sam2, active compounds read low 0.984 | S. cerevisiae deletion strains, locus YEL061C, strain CIN8, active compounds read low 0.985 | S. cerevisiae deletion strains, locus YER110C, active compounds read low 0.966 | S. cerevisiae deletion strains, locus YER155C, strain BEM2, active compounds read low 0.999 | S. cerevisiae deletion strains, locus YER167W, strain BCK2, active compounds read low 0.958 | S. cerevisiae deletion strains, locus YGL078C, strain dbp3, active compounds read low 0.979 | S. cerevisiae deletion strains, locus YGL086W, strain mad1, active compounds read low 0.963 | S. cerevisiae deletion strains, locus YGL248W, strain PDE1, active compounds read low 0.999 | S. cerevisiae deletion strains, locus YGR078C, strain PAC10, active compounds read low 1.02 | S. cerevisiae deletion strains, locus YGR135W, strain pre9, active compounds read low 0.991 | S. cerevisiae deletion strains, locus YGR229C, strain SMI1, active compounds read low 1.01 | S. cerevisiae deletion strains, locus YGR252W, strain gcn5, active compounds read low 0.925 | S. cerevisiae deletion strains, locus YHR030C, strain SLT2, active compounds read low 0.972 | S. cerevisiae deletion strains, locus YHR079C, strain IRE1 (second series), active compounds read low 0.992 | S. cerevisiae deletion strains, locus YHR094C, strain hxt1, active compounds read low 0.957 | S. cerevisiae deletion strains, locus YHR129C, strain ARP1, active compounds read low 0.997 | S. cerevisiae deletion strains, locus YHR200W, strain rpn10, active compounds read low 0.964 | S. cerevisiae deletion strains, locus YIL066C, strain RNR3, active compounds read low 0.996 | S. cerevisiae deletion strains, locus YIL073C, strain SPO22, active compounds read low 0.899 | S. cerevisiae deletion strains, locus YIL125W, strain kgd1, active compounds read low 0.984 | S. cerevisiae deletion strains, locus YIR030C, strain dcg1, active compounds read low 0.978 | S. cerevisiae deletion strains, locus YJL095W, strain BCK1, active compounds read low 1.03 | S. cerevisiae deletion strains, locus YJL134W, strain LCB3, active compounds read low 0.99 | S. cerevisiae deletion strains, locus YJL168C, strain set2, active compounds read low 0.986 | S. cerevisiae deletion strains, locus YJL187C, strain SWE1 (second series), active compounds read low 0.999 | S. cerevisiae deletion strains, locus YJR043C, strain POL32, active compounds read low 0.952 | S. cerevisiae deletion strains, locus YJR075W, strain HOC1, active compounds read low 1.05 | S. cerevisiae deletion strains, locus YKL009W, strain mrt4, active compounds read low 0.977 | S. cerevisiae deletion strains, locus YKL068W, active compounds read low 0.975 | S. cerevisiae deletion strains, locus YKL085W, strain MDH1 (second series), active compounds read low 0.995 | S. cerevisiae deletion strains, locus YKL085W, strain MDH1, active compounds read low 0.995 | S. cerevisiae deletion strains, locus YKL190W, strain CNB1, active compounds read low 0.998 | S. cerevisiae deletion strains, locus YKR001C, strain vps1, active compounds read low 0.969 | S. cerevisiae deletion strains, locus YLR039C, strain RIC1, active compounds read low 0.942 | S. cerevisiae deletion strains, locus YLR058C, strain SHM2, active compounds read low 0.988 | S. cerevisiae deletion strains, locus YLR102C, strain apc9, active compounds read low 0.98 | S. cerevisiae deletion strains, locus YLR262C, strain YPT6, active compounds read low 0.982 | S. cerevisiae deletion strains, locus YLR268W, strain sec22, active compounds read low 1 | S. cerevisiae deletion strains, locus YLR330W, strain CHS5, active compounds read low 0.987 | S. cerevisiae deletion strains, locus YLR342W, strain FKS1 (second series), active compounds read low 0.957 | S. cerevisiae deletion strains, locus YLR371W, strain rom2, active compounds read low 0.968 | S. cerevisiae deletion strains, locus YLR418C, strain cdc73, active compounds read low 1.02 | S. cerevisiae deletion strains, locus YML016C, strain PPZ1, active compounds read low 0.99 | S. cerevisiae deletion strains, locus YML032C, strain rad52, active compounds read low 0.951 | S. cerevisiae deletion strains, locus YML124C, strain tub3, active compounds read low 0.976 | S. cerevisiae deletion strains, locus YMR078C, strain ctf18, active compounds read low 0.968 | S. cerevisiae deletion strains, locus YMR223W, strain ubp8, active compounds read low 0.951 | S. cerevisiae deletion strains, locus YMR263W, strain SAP30, active compounds read low 1.01 | S. cerevisiae deletion strains, locus YMR307W, strain GAS1, active compounds read low 0.955 | S. cerevisiae deletion strains, locus YNL067W, strain RPL9B, active compounds read low 1 | S. cerevisiae deletion strains, locus YNL128W, strain TEP1, active compounds read low 0.99 | S. cerevisiae deletion strains, locus YNL153C, strain GIM3, active compounds read low 1.02 | S. cerevisiae deletion strains, locus YNL233W, strain BNI4, active compounds read low 1.02 | S. cerevisiae deletion strains, locus YNL250W, strain rad50, active compounds read low 0.973 | S. cerevisiae deletion strains, locus YNL271C, strain bni1, active compounds read low 0.993 | S. cerevisiae deletion strains, locus YNL298W, strain CLA4, active compounds read low 0.967 | S. cerevisiae deletion strains, locus YNL307C, strain MCK1, active compounds read low 0.952 | S. cerevisiae deletion strains, locus YNL322C, strain KRE1, active compounds read low 0.979 | S. cerevisiae deletion strains, locus YNR052C, strain pop2, active compounds read low 0.961 | S. cerevisiae deletion strains, locus YOL006C, strain TOP1, active compounds read low 1.03 | S. cerevisiae deletion strains, locus YOL012C, strain htz1 1.06 | S. cerevisiae deletion strains, locus YOL147C, strain pex11, active compounds read low 0.973 | S. cerevisiae deletion strains, locus YOR061W, strain CKA2, active compounds read low 0.998 | S. cerevisiae deletion strains, locus YOR069W, strain VPS5, active compounds read low 0.991 | S. cerevisiae deletion strains, locus YOR136W, strain idh2, active compounds read low 0.96 | S. cerevisiae deletion strains, locus YOR144C, strain elg1, active compounds read low 0.982 | S. cerevisiae deletion strains, locus YOR184W, strain ser1, active compounds read low 0.93 | S. cerevisiae deletion strains, locus YOR316C, strain cot1, active compounds read low 0.977 | S. cerevisiae deletion strains, locus YPL055C, strain LGE1, active compounds read low 1 | S. cerevisiae deletion strains, locus YPL241C, strain CIN2, active compounds read low 0.997 | S. cerevisiae deletion strains, locus YPR119W, strain clb2, active compounds read low 0.989 | S. cerevisiae deletion strains, locus YPR141C, strain kar3, active compounds read low 0.99 | S. cerevisiae deletion strains, locus YPR163C, strain tif3, active compounds read low 0.96 | S. cerevisiae deletion strains, locus YPR167C, strain met16, active compounds read low 0.98 | S. cerevisiae deletion strains, strain wtn01, active compounds read low 1.01 | S. cerevisiae strains, strain wild type, active compounds read low 0.989
